# Measured values as given in PubChem BioAssay (NCATS).
# Inconclusive results are not listed. A call without a number means that no potency is given here. Active and inactive are the calls of the source. Calls come from the whole dose curve; as a rule, active = well fitted cell-killing curve with a large enough effect; inconclusive = small, poorly fitted or top-dose-only effect, or effect the other way; inactive = no such curve, though single readings can be large or run the other way.
# How the values were obtained:
# [1] = Quantitative High-Throughput drug screen in 47 multiple myeloma cell lines against the NCATS MIPE library collection: Delta47_JCRB cell viability assay (AID 1918925; note: nearly all actives have a fitted effect of over 45% in size)
# Outline: (§1)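 Luminescent ATP measurement with CellTiter-Glo gives viability, scaled between DMSO-only wells (100%) and media-only wells (0%). Cells, 500 per well, faced library compounds for 48 hours at 37C.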
# [2] = Quantitative High-Throughput drug screen in 47 multiple myeloma cell lines against the NCATS MIPE library collection: AMO1_DSMZ cell viability assay (AID 1918927; note: nearly all actives have a fitted effect of over 30% in size)
# Outline: as §1
# [3] = Quantitative High-Throughput drug screen in 47 multiple myeloma cell lines against the NCATS MIPE library collection: ARP1_JJKsccF8 cell viability assay (AID 1918928; note: nearly all actives have a fitted effect of over 40% in size)
# Outline: (§2)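 Each line was plated at 500 cells/well and treated 48 h with library drugs. Viability came from CellTiter-Glo luminescence relative to DMSO and cell-free medium controls.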
# [4] = Quantitative High-Throughput drug screen in 47 multiple myeloma cell lines against the NCATS MIPE library collection: Karpas620_DSMZ cell viability assay (AID 1918959); note: nearly all actives have a fitted effect of over 30% in size
# Outline: (§3)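 qHTS of the MIPE 4.0 collection: 500 myeloma cells/well, 48 h drug exposure at 37C in 5% CO2, then CellTiter-Glo for 5 min at room temperature before luminescence reading.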
# [5] = Quantitative High-Throughput drug screen in 47 multiple myeloma cell lines against the NCATS MIPE library collection: KMM1_JCRB cell viability assay (AID 1918960); note: nearly all actives have a fitted effect of over 30% in size
# Outline: as §2
# [6] = Quantitative High-Throughput drug screen in 47 multiple myeloma cell lines against the NCATS MIPE library collection: FR4_PLB cell viability assay (AID 1918924; note: nearly all actives have a fitted effect of over 35% in size)
# Outline: as §3
# [7] = Quantitative High-Throughput drug screen in 47 multiple myeloma cell lines against the NCATS MIPE library collection: Karpas417_ECACC cell viability assay (AID 1918961); settings: Karpas417 myeloma viability, CellTiter-Glo ATP luminescence, 48 h; viability (% of DMSO): at 45.8 µM (top of the series)
# Outline: as §1
# [8] = Quantitative High-Throughput drug screen in 47 multiple myeloma cell lines against the NCATS MIPE library collection: ARD_JJKsccE7 cell viability assay (AID 1918929)
# Outline: as §1
# [9] = Quantitative High-Throughput drug screen in 47 multiple myeloma cell lines against the NCATS MIPE library collection: EJM_DSMZ cell viability assay (AID 1918926; note: nearly all actives have a fitted effect of over 30% in size)
# Outline: as §1
# Potency is the fitted concentration of half-maximal effect.
smiles,measurement,setting,value
CC[C@@H]1C=C(C)C[C@H](C)C[C@H](OC)[C@H]2O[C@@](O)(C(=O)C(=O)N3CCCC[C@@H]3C(=O)O[C@H](C(C)=C[C@@H]3CC[C@H](Cl)[C@H](OC)C3)[C@H](C)[C@@H](O)CC1=O)[C@H](C)C[C@H]2OC,Potency,[1],16.6 µM (active)
same,Potency,[2],9.35 µM (active)
same,Potency,[3],13.2 µM (active)
same,Potency,[4],13.2 µM (active)
same,Potency,[5],8.33 µM (active)
O=C(Nc1ccccc1Br)N[C@@H]1CCN(c2ccc(C(F)(F)F)cn2)C1,Potency,[6],inactive
same,Potency,[5],inactive
same,Potency,[7],inactive
NC(=O)NN=Cc1ccc([N+](=O)[O-])o1,Potency,[6],inactive
same,Potency,[2],10.5 µM (active)
same,Potency,[4],18.7 µM (active)
O=C(O)[C@H]1O[C@H](Oc2cc3oc(-c4ccccc4)cc(=O)c3c(O)c2O)[C@H](O)[C@@H](O)[C@H]1O,Potency,[6],26.4 µM (active)
same,Potency,[8],inactive
CNC(=O)c1ccccc1Sc1ccc2c(C=Cc3ccccn3)n[nH]c2c1,Potency,[1],3.72 µM (active)
same,Potency,[9],23.5 µM (active)
same,Potency,[2],2.64 µM (active)
same,Potency,[4],0.264 µM (active)
same,Potency,[5],3.32 µM (active)
CC(C)n1cnc2c(NCCCCCCNC(=O)OC(C)(C)C)nc(NCCO)nc21,Potency,[1],14.8 µM (active)
same,Potency,[9],20.9 µM (active)
same,Potency,[2],4.69 µM (active)
same,Potency,[8],5.9 µM (active)
same,Potency,[5],7.43 µM (active)
Nc1nc(F)nc2c1ncn2[C@@H]1O[C@H](COP(=O)(O)O)[C@@H](O)[C@H]1O,Potency,[6],1.87 µM (active)
same,Potency,[8],0.0019 µM (active)
same,Potency,[4],18.7 µM (active)
same,Potency,[5],inactive
same,Potency,[7],4.18 µM (active)
O=C(O)c1ccc(-c2cc3cccnc3c(-c3ccc4nonc4c3)n2)cc1,Potency,[1],23.5 µM (active)
same,Potency,[9],18.7 µM (active)
COc1cc(N2CCC(N3CCN(C)CC3)CC2)ccc1Nc1ncc(Cl)c(Nc2ccccc2S(=O)(=O)C(C)C)n1,Potency,[1],inactive
Nc1ncnc2c1ncn2[C@@H]1O[C@@H](CO)[C@H](O)[C@H]1O,Potency,[1],inactive
same,Potency,[9],inactive
same,Potency,[2],inactive
same,Potency,[3],inactive
same,Potency,[8],inactive
same,Potency,[4],inactive
same,Potency,[7],inactive
Nc1ncnc2c1ncn2[C@@H]1O[C@H](CO)C[C@@H]1O,Potency,[1],inactive
same,Potency,[9],inactive
same,Potency,[2],inactive
same,Potency,[3],inactive
same,Potency,[8],inactive
same,Potency,[4],inactive
same,Potency,[5],inactive
same,Potency,[7],inactive
CC(=O)O[C@]1(C(C)=O)CC[C@@H]2[C@@H]3C[C@H](C)C4=CC(=O)CC[C@]4(C)[C@H]3CC[C@@]21C,Potency,[1],18.7 µM (active)
same,Potency,[9],20.9 µM (active)
same,Potency,[3],26.4 µM (active)
same,Potency,[4],inactive
same,Potency,[5],4.69 µM (active)
CCC(CC)[C@H](NC(C)=O)[C@@H]1[C@H](O)[C@@H](C(=O)O)C[C@@H]1N=C(N)N,Potency,[1],inactive
same,Potency,[9],inactive
same,Potency,[8],inactive
O=C(O)c1ccc(-c2c[nH]c3ncc(-c4ccccc4)cc23)cc1C1CCCC1,Potency,[9],inactive
same,Potency,[2],2.96 µM (active)
same,Potency,[8],0.935 µM (active)
same,Potency,[4],inactive
same,Potency,[5],inactive
COc1ccc(-n2c(C)c([N+](=O)[O-])c3ccc(O)cc32)cc1,Potency,[4],inactive
same,Potency,[5],inactive
O=C(O)c1cc(O)c2c(c1)C(=O)c1cccc(O)c1C2=O,Potency,[3],34 µM (active)
same,Potency,[8],inactive
CC(=O)OC1C(C)OC(Oc2c(-c3ccc(O)cc3)oc3cc(O)cc(O)c3c2=O)C(O)C1OC(C)=O (stereo unspecified),Potency,[3],inactive
Cc1cc(OCCCc2c(C(=O)O)n(Cc3cccnc3)c3c(-c4c(COc5ccc(N6CCN([S+](C)(=O)[O-])CC6)cc5)nn(C)c4C)cccc23)cc(C)c1Cl,Potency,[1],18.7 µM (active)
same,Potency,[2],inactive
same,Potency,[8],inactive
same,Potency,[4],inactive
same,Potency,[5],9.35 µM (active)
CO[C@H]1C[C@@H]2CC[C@@H](C)[C@@](O)(O2)C(=O)C(=O)N2CCCC[C@@H]2C(=O)O[C@H]([C@H](C)C[C@@H]2CC[C@H](OC(=O)C(C)(CO)CO)[C@H](OC)C2)CC(=O)[C@H](C)C=C(C)[C@@H](O)[C@@H](OC)C(=O)[C@H](C)C[C@H](C)C=CC=CC=C1C,Potency,[4],9.35 µM (active)
O=C(O)C(O)Cc1ccc(O)c(O)c1 (stereo unspecified),Potency,[9],23.5 µM (active)
same,Potency,[2],inactive
same,Potency,[3],23.5 µM (active)
same,Potency,[8],inactive
same,Potency,[4],inactive
CC(C)C[C@H](CC(=O)O)C(=O)N[C@@H](Cc1c[nH]c2ccccc12)C(=O)N[C@@H](C)c1ccccc1,Potency,[9],inactive
same,Potency,[2],inactive
same,Potency,[4],inactive
same,Potency,[5],inactive
O=c1cc(CN2CCOCC2)occ1OCCCCCSc1ccnc2cc(C(F)(F)F)ccc12,Potency,[1],6.62 µM (active)
same,Potency,[2],18.7 µM (active)
same,Potency,[8],20.9 µM (active)
same,Potency,[5],13.2 µM (active)
COc1ccc(-c2coc3cc(O)ccc3c2=O)cc1,Potency,[9],inactive
same,Potency,[8],inactive
same,Potency,[4],inactive
same,Potency,[7],inactive
COC1CCC(N(C(=O)C2CCC(C)CC2)c2cc(C3=CCCCC3)sc2C(=O)O)CC1 (stereo unspecified),Potency,[8],inactive
same,Potency,[4],inactive
same,Potency,[5],inactive
CC[C@H]1OC(=O)[C@H](C)C(=O)[C@H](C)[C@@H](O[C@H]2O[C@H](C)C[C@H](N(C)C)[C@@H]2O)[C@](C)(OC)C[C@@H](C)C(=O)[C@H](C)[C@H]2N(CCCCn3cnc(-c4cccnc4)c3)C(=O)O[C@]12C,Potency,[2],inactive
same,Potency,[8],inactive
same,Potency,[4],inactive
same,Potency,[5],3.72 µM (active)
COCCCCC(=NOCCN)c1ccc(C(F)(F)F)cc1,Potency,[2],inactive
same,Potency,[8],inactive
same,Potency,[4],inactive
same,Potency,[5],inactive
CC1CCC(C(=O)N(c2cc(C#CC(C)(C)C)sc2C(=O)O)C2CCC(O)CC2)CC1 (stereo unspecified),Potency,[1],23.5 µM (active)
same,Potency,[2],inactive
same,Potency,[8],inactive
same,Potency,[4],inactive
same,Potency,[5],inactive
O=c1cc(-c2ccccc2)oc2cc(O)c(O)c(O)c12,Potency,[9],inactive
same,Potency,[8],inactive
same,Potency,[4],inactive
same,Potency,[5],inactive
N#CC1(c2ccc(NC(=O)c3cccnc3NCc3ccncc3)cc2)CCCC1,Potency,[9],inactive
same,Potency,[2],inactive
same,Potency,[3],inactive
same,Potency,[8],inactive
same,Potency,[4],inactive
same,Potency,[5],inactive
Clc1ccc(COC(Cn2ccnc2)c2ccc(Cl)cc2Cl)cc1 (stereo unspecified),Potency,[2],23.5 µM (active)
same,Potency,[8],26.4 µM (active)
same,Potency,[5],20.9 µM (active)
